aSyn 5UTR act – Activators via SNCA 5'UTR binding, MLPCN; alpha-synuclein 5'UTR reporter, activators screen; activity score, % (tested at 7.5 µM), hits read low; hit rate 7.1% among 300,000; AID 1814; in the data active means activity score below about -60%
Active calls of the source: *. These entries were drawn from the full list.

SMILES | aSyn 5UTR act
Cn1cc(SCC(=O)Nc2ccc3c(c2)OCCO3)c2ccccc21 | -78*
CCC1CCCCN1C(=O)CCS(=O)(=O)c1ccccc1 (centres undefined) | -93*
COc1cccc(/C=C2\Oc3ccc(O)cc3C2=O)c1O | 83
Nc1c(C(=O)c2ccc(Cl)cc2)sc2nc3c(cc12)CCC3 | -108*
Cc1[nH][nH]c(=O)c1C=Nc1ccc(C(F)(F)F)cc1 | -77*
O=C(NC1CCCCC1)C(=S)NC1CCCCC1 | -106*
C=CCOc1c(Cl)cc(CNc2ccc(C)c(Cl)c2)cc1OC | 85
O=C(N/N=C/c1cccc(NC(=O)c2ccc(Cl)cc2)c1)c1cccc(O)c1 | -68*
Cc1nc2ccccn2c1C(=O)/C=C/c1ccc(F)cc1 | -83*
Cc1ccccc1NC1=C/C(=N\S(=O)(=O)c2ccc(C(=O)O)cc2)c2ccccc2C1=O | -69*
COc1ccc(-c2cc3ccccc3[nH]2)cc1 | -159*
Cc1nc(/N=C(\N)NC(=O)c2ccccc2)nc2ccccc12 | -292*
COc1cccc(N2C(N)=NC(N)=NC2(C)C)c1 | 96
CCOC(=O)CSc1nc2cc(OC)ccc2cc1C#N | -109*
CC1CCN(C(=O)c2ccc3c(Cl)c4c(nc3c2)CCCC4)CC1 | -71*
COc1ccc2c(c1)C(C)=CC(C)(C)N2S(=O)(=O)c1ccc(Br)cc1 | -86*
O=C(O)c1cccc(CSc2nnc(-c3ccc(Cl)cc3)o2)c1 | 55
CC(C)(C)n1nc(-c2ccc(F)cc2)c2c(N)ncnc21 | 71
Cc1cccc(-n2ncc3c(NCCCN4CCCC4=O)ncnc32)c1 | -143*
CC(C)Oc1cccc(C(=O)NC2=NCCS2)c1 | -96*
COc1ccc(/C(N)=N/OC(=O)c2ccco2)cc1 | 60
COc1ccc2nc(Nc3ccccc3)sc2c1 | -119*
COc1ccc2sc3c(=O)[nH]c4ccccc4c3c2c1 | 63
Cc1cc(C(=O)CN2C(=O)c3ccccc3S2(=O)=O)c(C)n1CC1CCCO1 (centres undefined) | 111
CCn1cc(Br)c(-c2nc3ccccc3c(=O)n2N)n1 | -100*
SMILES | aSyn 5UTR act
O=C(Nc1ccccc1)Nc1c(F)cccc1F | -66*
O=C(CCOc1ccccc1F)N1CCN(c2ccccc2O)CC1 | -75*
COc1ccc(CC(=O)N2CCc3ccccc32)cc1 | -74*
COc1cccc(-c2nc3n(n2)C(c2ccc4c(c2)OCO4)C(C(N)=O)=C(C)N3)c1 (centres undefined) | -111*
Cc1cc(COc2ccccc2)oc1C(=O)O | -108*
Cc1ccnc(N/C=C/C(=O)c2ccc(Br)cc2)c1 | -62*
COc1ccc(O)c(C(=O)CC(=O)c2ccc(F)cc2)c1 | 73
COc1ccccc1Nc1nc(-c2cccc([N+](=O)[O-])c2)cs1 | -77*
N/C(=N\OC(=O)c1ccc(Cl)cc1Cl)c1ccccn1 | 89
COCc1cc(C)nc(SCC(=O)Nc2ccc3c(c2)OCO3)c1C#N | -70*
CN1CCN(c2nc(-c3ccc(Br)cc3)nnc2-c2ccccc2)CC1 | -123*
COc1ccccc1C(=O)Nc1cc(-c2ccc(C)cc2)no1 | -178*
c1ccc(C[n+]2csc3ccccc32)cc1 | -71*
O=C(NC(=S)Nc1ccccc1)c1ccc(-c2ccccc2)cc1 | -102*
Nc1[nH]n2c(=O)cc(-c3ccccc3)nc2c1N=Nc1ccccc1 | 68
Cc1ccc2c(c1)[nH]c1c(=O)n(Cc3ccco3)cnc12 | -118*
N=c1oc2cc(O)ccc2cc1C(=O)Nc1ccc(Br)cc1 | -172*
Cc1cccc(-c2ncc(S(=O)(=O)C(C)(C)C)c(N)n2)c1 | -84*
O=C(O)c1ccc(-c2nnc(-c3cccc(Br)c3)o2)cc1 | -202*
CN(C)c1ccc(N=Nc2ccccc2C(=O)OCC(=O)NC2CCCC2)cc1 | -112*
CCOC(=O)c1cnn2c(C)cc(-c3ccccc3)nc12 | -120*
CNc1nc(N/N=C/c2cc3c(cc2[N+](=O)[O-])OCO3)nc(Nc2ccccc2)n1 | 74
Cc1[nH]nc2nc(SCC(=O)NCCC3=CCCCC3)n(-c3ccc(Br)cc3)c(=N)c12 | 75
COC(=O)c1oc2ccc(OC)cc2c1N | -76*
Cc1ccc(-c2nc3ccc(NS(=O)(=O)c4ccccc4)cc3[nH]2)o1 | -174*
SMILES | aSyn 5UTR act
COc1cccc(C(=O)Nc2ccc(N3CCN(C(=O)c4cccs4)CC3)cc2)c1 | -162*
Cn1cc([N+](=O)[O-])c(C(=O)Nc2sc3c(c2C#N)CCC3)n1 | 64
C=CCSc1nnc(NC(=O)c2ccc(Cl)nc2)s1 | -77*
CCOC(=O)C(C)/C(C)=N/NC(=O)c1cc2ccccc2cc1O (centres undefined) | 62
COc1ccccc1N1CCN(C(=O)c2ccc(Cl)c(S(=O)(=O)NCc3ccco3)c2)CC1 | -124*
Cc1cccc(N2CCN(C(=O)c3c(-c4ccccc4)noc3C)CC2)c1C | 65
CC(=O)c1cc(C#N)c(SCc2ccccc2)nc1C | -85*
NC(=O)c1c(NC(=O)C2CCCO2)sc2c1CCCC2 (centres undefined) | -74*
Cc1ccccc1C(=O)NNC(=O)c1ccc(Br)cc1 | -96*
O=C(/C=C/NCc1cccnc1)c1ccc(-c2ccccc2)cc1 | -81*
CC(C)c1ccc(N=C2NN=C(c3cccs3)CS2)cc1 | -145*
NC(=O)C1CCN(c2ncnc3c(-c4ccccc4)nsc23)CC1 | -112*
Oc1ccc(-c2nnc(SCC3CCCCC3)o2)cc1 | -132*
CCOC(=O)C(=CNc1ccc(C(F)(F)F)cc1Cl)C(=O)OCC | -97*
Clc1ccccc1-c1nc2ccccc2[nH]1 | -113*
Cc1cc(NC(=O)CC#N)n(-c2nc3ccccc3[nH]2)n1 | -71*
Cc1ccc(-c2nc(NCc3ccco3)n(C(=O)c3ccco3)n2)cc1 | -143*
Cc1cnc(C(=O)Nc2ccc(F)c(F)c2)cn1 | -133*
CCc1ccc(S(=O)(=O)Nc2cc3c(cc2C)n(C)c(=O)n3C)cc1 | -92*
Cc1cc(/C=N/Nc2ncnc(N)c2[N+](=O)[O-])c(C)n1-c1ccccc1 | 95
N/C(=N/OC(=O)c1ccccc1Cl)c1ncc([N+](=O)[O-])s1 | -80*
COc1ccc(-c2ccc(C(=O)C3CC3)cc2)cc1 | -107*
CC1(C)Cc2c(sc(NC(=O)c3ccco3)c2C#N)CO1 | -100*
O=C(Nc1nc(-c2ccccn2)cs1)C12CC3CC(CC(O)(C3)C1)C2 | -68*
S=C(Nc1ccccc1)Nc1cccc(Cl)c1Cl | -67*
SMILES | aSyn 5UTR act
Cc1ccc(C)c(NC(=S)N=Nc2c(O)n(C)c3ccc(S(=O)(=O)N4CCOCC4)cc23)c1 | 78
CCSc1ncnc2c1oc1ccccc12 | -64*
Nc1cc(N)nc(SCC(=O)N2CCc3ccccc32)n1 | -87*
FC(F)(F)c1cc(-c2ccco2)nc(NCCc2ccccc2)n1 | -92*
c1ccc(N2CCN(c3nc4cc5c(cc4s3)OCCO5)CC2)cc1 | -157*
COc1ccc(NC(=O)c2cc3ccccc3cc2O)cc1 | -119*
O=C(Cc1ccccc1)Nc1nnc(-c2cccs2)s1 | -142*
CCOc1ccccc1CNC(=O)c1cc2oc3ccccc3c2n1CC | 66
CC(C)(C)c1ccc(OCC(=O)N/N=C/c2cc(Br)ccc2OC(=O)c2ccco2)cc1 | 83
Fc1cccc(Cl)c1CN1CCN(c2nc3ccccc3s2)CC1 | -198*
C/C(=N\NC(=O)c1c(C)nc2ccccn12)c1ccc(C(C)(C)C)cc1 | -98*
COc1cc(C)ccc1OCc1cc(C(=O)N2CCN(C)C[C@@H]2c2ccccc2)no1 | -139*
CCN1C(=O)/C(=C\C=C2/C=CC=CN2CC)SC1=S | -125*

From PubChem BioAssay
